KAT2A inh: inhibitors of human GCN5L2 histone acetyltransferase. GCN5L2 HAT assay, ThioGlo1 CoA-SH fluorescence. Potency, µM (titrated, usually from 58.9 µM), for the others: top-dose activity change, negative = inhibition, usual class: inhibitors. 0.21% of 390,000 active
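Compounds, pin-transferred from DMSO stocks, meet 20nM GCN5L2 for 15 min before the reaction begins with H3(1-25) peptide (75uM) and acetyl-CoA (70uM). Thiol-reactive ThioGlo1 reports CoA release over 20 min at room temperature.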
PLK1 PBD inh: inhibitors of human PLK1 polo-box domain binding | P53350 | Plk1 PBD binding of FITC phosphopeptide, fluorescence polarization | Potency, µM, inactives show max response, negative = inhibition, most hits filed as inhibitors | 2.8% of 360,000 active | AID 720504; note: series mostly up to about 57 µM; nearly all actives have a fitted effect of over 65% in size
TDP1 cell CPT: DT40-hTDP1 cell growth loss with CPT; 12% of 420,000 active; Potency, µM (series often up to 46.2 µM), inactives show at the highest dose activity change, negative = growth inhibition, usual class: inhibitors; chicken DT40 Tdp1-/-;hTDP1 cells + 20 nM CPT, ATP luminescence, 48 h; note: nearly all actives have a fitted effect of over 55% in size
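Cell growth measured by CellTiter-Glo luminescence after a minimum 48 h, 37 C compound exposure with 20 nM CPT in Tdp1-knockout DT40 cells stably expressing hTDP1, seeded 400/well; qHTS titration format.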
DT40 TDP1 no CPT: qHTS for Inhibitors of human tyrosyl-DNA phosphodiesterase 1 (TDP1): qHTS in cells in absence of CPT; AID 686978, 2013; Potency, µM (titrated, usually from 46.2 µM), for the others: at the highest dose activity change, negative = growth inhibition, usual class: inhibitors; 15% of 420,000 active; DT40 Tdp1-/- hTDP1 cells, no CPT, ATP luminescence, 48 h; note: nearly all actives have a fitted effect of over 55% in size
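Growth kinetics read by CellTiter-Glo luminescence after ≥48 hr at 37 °C. Cells: DT40 Tdp1-/- stably carrying human TDP1, 400 per well, compound exposure in the absence of CPT (DMSO vehicle).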
TDP1 inh: inhibitors of human tyrosyl-DNA phosphodiesterase TDP1; Potency, µM (titrated, usually from 130 µM), for inactives: top-dose activity change, negative = inhibition, most hits filed as inhibitors; 0.28% of 350,000 active; Q9NUW8; recombinant TDP1, AlphaScreen DNA substrate cleavage; note: nearly all actives have a fitted effect of over 40% in size
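Enzyme-compound mixtures sat 15 min at room temperature, followed by a 5 min reaction with 15 nM final substrate and 10 min with AlphaScreen beads. Recombinant human Tdp1 was used at 1 nM final.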
VDR inhibitor: inhibitors of human vitamin D receptor | P11473 | VDR-SRC2-3 peptide fluorescence polarization, 2 h | Potency, µM, inactives show max response, negative = inhibition, most hits filed as inhibitors | 0.93% of 400,000 active | AID 504847
Target sequence (P11473 whole entry, looked up): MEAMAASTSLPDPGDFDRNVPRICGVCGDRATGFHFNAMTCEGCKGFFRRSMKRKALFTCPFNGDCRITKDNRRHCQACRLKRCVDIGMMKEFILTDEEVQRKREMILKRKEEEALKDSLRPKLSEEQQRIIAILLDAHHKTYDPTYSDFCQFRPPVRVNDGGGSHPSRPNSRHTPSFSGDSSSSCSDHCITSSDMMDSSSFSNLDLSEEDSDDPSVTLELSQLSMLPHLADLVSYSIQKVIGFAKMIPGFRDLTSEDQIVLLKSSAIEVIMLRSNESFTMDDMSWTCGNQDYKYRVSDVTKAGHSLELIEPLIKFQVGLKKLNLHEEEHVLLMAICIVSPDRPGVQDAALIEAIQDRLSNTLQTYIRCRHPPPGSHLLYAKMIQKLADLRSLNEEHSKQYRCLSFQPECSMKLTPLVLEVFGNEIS
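Compounds are added to VDR with labelled SRC2-3 coactivator peptide and held 2 h at room temperature. Inhibition of the VDR–peptide interaction is then read as a change in fluorescence polarization.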
Starred values were filed as active, the others as inactive; ? = inconclusive; · = no result given; ! = a repeat was not active; [ ] = dose if it differs, or a comment. Shown are actives, neighbours in structure and some others; about 18% of the full set was active somewhere. Calls come from the whole dose curve; as a rule, active = well fitted curve in the direction sought with a large enough effect; inconclusive = small, poorly fitted or top-dose-only effect, or another doubt; inactive = no such curve, though single readings can be large; an effect the other way counts as inactive or inconclusive. % is set by controls: 0 for no effect and ±100 for the full control effect; potency is the fitted concentration of half-maximal effect.

SMILES | KAT2A inh | PLK1 PBD inh | TDP1 cell CPT | DT40 TDP1 no CPT | TDP1 inh | VDR inhibitor
COc1ccc([C@H]2CC(=O)C=C(c3cccc(C(C)C)c3)C2)cc1OC | -11% | 2% | 21µM* | 16µM* | 0% | -23%
Cc1ccc(C2CC2c2n[nH]c(=S)n2-c2cccc(Cl)c2)cc1 (centres undefined) | -1% | -17% | ? | 23µM* | 8% | -21%
N#CC(=Cc1ccnc2ccccc12)c1ccccc1 | · | 3% | ? | 21µM* | · | ·
CCc1cc(=S)n2c([nH]c3ccccc32)c1C#N | 28µM* | ? | 16µM* | 23µM* | 3% | ?
COc1ccc(S(=O)(=O)N2CCOC2CNC(=O)C(=O)NCCc2ccccc2OC)cc1 (centres undefined) | -1% | -3% | -28% | -29% | · | 8%
CC(C)C(NC(=O)c1ccc(Cl)c([N+](=O)[O-])c1)C(=O)NCc1ccccn1 (centres undefined) | 1% | -1% | -2% | -7% | -1% | -4%
C/C=C/C(=O)N1CC2(CC(c3cccc(NC(=O)COc4ccc(Cl)cc4)c3)=NO2)C[C@@H]1C(N)=O (some centres undefined) | -16% | 5% | ? | -23% | 0% | 4%
CC(C)CC(CO)N1CCN(C(=O)c2ccc(Cl)cc2)CCC1=O (centres undefined) | · | 3% | 7% | 1% | · | -12%
CCOC(=O)N1CCN(C(=O)C[C@@H]2C[C@@]3(C(=O)OC)CC(C)(C)CC=C3N(Cc3ccccc3)C2=O)CC1 | · | -6% | ? | ? | · | ·
COc1ccc(OC)c(CNC(=O)c2cc3c(Cl)nc4ccccc4c3s2)c1 | -13% | · | ? | ? | 3% | -17%
CCN1CCN(CC(=O)Nc2cccc(C)c2C)C(=O)C1=O | -1% | -7% | 2.3µM* | -25% | 1% | -1%
CCN(CC)CCNC(=O)c1c(O)c2cccc3c2n(c1=O)CCC3 | 1% | -3% | ? | ? | 10% | -8%
CCOC(=O)/C(C#N)=C/c1c(N2CCN(c3ccc(OC)cc3)CC2)nc2c(C)cccn2c1=O | -14% | 7% | ? | ? | · | -1%
CC12CCC3c4ccc(OCc5ccccc5)cc4CCC3C1CC(O)C2O (centres undefined) | 1% | · | ? | ? | 5% | 4%
O=C(OC(C(=O)N1CCOCC1)c1ccccc1)c1c2c(nc3ccccc13)CCCC2 (centres undefined) | · | · | ? | 14µM* | · | ·
COc1ccccc1OCCCn1c(C2CC(=O)N(c3ccc(F)cc3)C2)nc2ccccc21 (centres undefined) | -3% | · | ? | 8.2µM* | 8% | 14%
CCOC(=O)c1c(NC(=O)c2noc3c2CC(C(C)(C)C)CC3)sc2c1CCCC2 (centres undefined) | ? | · | -14% | -6% | -1% | ?
CCN1C(=O)[C@H]2[C@@H](c3ccc(-c4ccc(Cl)c(Cl)c4)cc3)N[C@@](CC(C)C)(C(=O)OC)[C@H]2C1=O | -14% | -10% | 4.1µM* | ? | -3% | -14%
CCc1ccc(C(O)c2ncc(-c3cccc(C(F)(F)F)c3)[nH]2)cc1 (centres undefined) | · | 0% | ? | 23µM* | · | ·
CCOc1ccccc1NC(=O)COC(=O)c1cnc(C)cn1 | 3% | -9% | -1% | 1% | -2%[56.1 µM] | 6%
OCc1ccccc1SSc1ccccc1CO | · | 0.27µM* | 2.3µM* | 3.3µM* | · | 8.9µM*
Cc1ccc(C(=O)CSc2nc3cc(S(=O)(=O)N4CCOCC4)ccc3o2)cc1 | -7% | 24µM* | 18µM* | ? | 7% | -4%
COc1cc(NC(=S)N2CCN(c3ccccn3)CC2)c(OC)cc1Cl | 37% | 24µM* | -14% | ? | -5% | ?
CCOC(=O)C1(CCCc2ccccc2)CCN(C(=O)c2n[nH]c(CC)c2C)CC1 | · | -2% | 23µM* | 13µM* | · | ·
CCc1ccccc1NC(=O)C1CCN(S(C)(=O)=O)CC1 | · | -8% | -5% | 0% | · | -17%
SMILES | KAT2A inh | PLK1 PBD inh | TDP1 cell CPT | DT40 TDP1 no CPT | TDP1 inh | VDR inhibitor
COc1ccc(Cl)cc1-c1cc(C(=O)NCC2CCCCC2)[nH]n1 | · | 5% | 8.2µM* | 12µM* | · | ·
CC(=O)N1CCOc2ccc(S(=O)(=O)NCCc3ccc(Cl)cc3)cc21 | -6% | -20% | -4% | 17% | 1% | -15%
S=C1NCCNC(=S)NCCOCCOCCN1 | -8% | 27µM* | 5% | 8% | 0% | 8%
CCC(C(=O)NCCCN1CCN(C)CC1)n1nc(C)n2c(cc3occc32)c1=O (centres undefined) | ? | -15% | -12% | 34% | 1% | -16%
C=C(C)COc1ccc(-c2nc(N)ncc2-c2ccc(Cl)cc2)c(O)c1 | 0% | -5% | 23µM* | ? | · | 13%
Cc1cc(C)n(-c2nc3ccccc3nc2Nc2cccc(C(F)(F)F)c2)n1 | -6% | · | · | · | 6% | 9%
CC1=C(C(=O)NCc2ccc(C)cc2)C2(CCCCC2)OC1=O | -1% | · | 5% | ? | 3% | 4%
CCOc1ccccc1N1CCN(CC(=O)N(CC(C)C)c2c(N)n(CC(C)C)c(=O)[nH]c2=O)CC1 | -7% | -4% | -7% | -4% | 1% | -2%
c1ccc(COc2cccc(-c3cc4nc(NCCN5CCOCC5)ccn4n3)c2)cc1 | · | -6% | 26µM* | 13µM* | · | ·
COc1cc(NC(=O)c2cccc(Cl)c2Cl)ccc1NC(=O)c1cc2ccccc2o1 | 0% | · | 5.2µM* | 2.6µM* | 0%[2.28 µM] | -14%
Cc1ccc(-c2cc(C(=O)NC(C)c3ccccc3)c3ccccc3n2)cc1C (centres undefined) | 3% | · | ? | ? | 5% | 4%
CN1/C(=C\C=N\NC(=O)c2ccc(O)cc2)C(C)(C)c2ccccc21 | -3% | -8% | 21µM* | 18µM* | 8% | -10%
CCC(C)C(NC)C(=O)O (centres undefined) | -16% | · | -4% | 11% | 4% | -1%
CCCCN=c1scc(-c2ccc3c(c2)NC(=O)CO3)n1N=C1CCCC1 | -9% | 17µM* | 13µM* | 23µM* | 10% | -13%
C/C(=N/NS(=O)(=O)c1ccc(Cl)cc1)c1cccc(NC(=O)c2ccc(Cl)cc2Cl)c1 | ? | 19µM* | ? | ? | 5% | -4%
COc1ccc(SC2=C[C@@]3(O)CC[C@@H](O)[C@@](Sc4ccc(OC)cc4)(C2=O)[C@H]3O)cc1 | · | ? | 23µM* | 16µM* | · | ·
C=CC1=C2C=C(C3CC3)N(CCCOC(C)C)C=C2C(=O)C(C)(OC(=O)c2ccco2)C1=O (centres undefined) | · | · | · | · | 11%[12.3 µM] | ·

Bioassay records (PubChem BioAssay)
